Here are results for 1 compound from ChEMBL document CHEMBL1961873, “Compounds: GSK PKIS; Assays: Nanosyn kinase panel” (2012).

The target of assay [1] is T1, Inhibitor of nuclear factor kappa-B kinase subunit epsilon (Homo sapiens) (UniProt Q14164).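 Also: reported values are averaged percent inhibition figures against human IKKε.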
T1 sequence (whole entry): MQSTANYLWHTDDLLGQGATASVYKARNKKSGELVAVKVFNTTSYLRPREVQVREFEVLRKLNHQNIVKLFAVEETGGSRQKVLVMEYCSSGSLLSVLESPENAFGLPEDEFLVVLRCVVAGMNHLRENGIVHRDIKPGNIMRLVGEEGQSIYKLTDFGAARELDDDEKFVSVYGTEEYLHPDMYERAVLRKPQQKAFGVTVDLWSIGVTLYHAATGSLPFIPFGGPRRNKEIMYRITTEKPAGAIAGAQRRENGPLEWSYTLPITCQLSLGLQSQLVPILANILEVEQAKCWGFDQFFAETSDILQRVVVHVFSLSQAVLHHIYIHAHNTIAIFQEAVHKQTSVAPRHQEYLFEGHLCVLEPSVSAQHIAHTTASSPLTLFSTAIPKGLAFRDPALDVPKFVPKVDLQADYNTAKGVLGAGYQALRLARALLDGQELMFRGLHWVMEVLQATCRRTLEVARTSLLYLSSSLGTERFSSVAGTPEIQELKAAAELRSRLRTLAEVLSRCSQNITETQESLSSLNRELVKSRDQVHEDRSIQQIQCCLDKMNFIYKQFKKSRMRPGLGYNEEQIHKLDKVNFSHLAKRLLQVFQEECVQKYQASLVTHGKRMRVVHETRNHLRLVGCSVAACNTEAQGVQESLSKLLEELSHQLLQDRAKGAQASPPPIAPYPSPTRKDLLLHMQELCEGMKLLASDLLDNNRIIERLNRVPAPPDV
To be noted: at 1 µM.

For assay [2], the target named is T2, Serine/threonine-protein kinase Nek1 (Homo sapiens) (UniProt Q96PY6).
T2 sequence (whole entry): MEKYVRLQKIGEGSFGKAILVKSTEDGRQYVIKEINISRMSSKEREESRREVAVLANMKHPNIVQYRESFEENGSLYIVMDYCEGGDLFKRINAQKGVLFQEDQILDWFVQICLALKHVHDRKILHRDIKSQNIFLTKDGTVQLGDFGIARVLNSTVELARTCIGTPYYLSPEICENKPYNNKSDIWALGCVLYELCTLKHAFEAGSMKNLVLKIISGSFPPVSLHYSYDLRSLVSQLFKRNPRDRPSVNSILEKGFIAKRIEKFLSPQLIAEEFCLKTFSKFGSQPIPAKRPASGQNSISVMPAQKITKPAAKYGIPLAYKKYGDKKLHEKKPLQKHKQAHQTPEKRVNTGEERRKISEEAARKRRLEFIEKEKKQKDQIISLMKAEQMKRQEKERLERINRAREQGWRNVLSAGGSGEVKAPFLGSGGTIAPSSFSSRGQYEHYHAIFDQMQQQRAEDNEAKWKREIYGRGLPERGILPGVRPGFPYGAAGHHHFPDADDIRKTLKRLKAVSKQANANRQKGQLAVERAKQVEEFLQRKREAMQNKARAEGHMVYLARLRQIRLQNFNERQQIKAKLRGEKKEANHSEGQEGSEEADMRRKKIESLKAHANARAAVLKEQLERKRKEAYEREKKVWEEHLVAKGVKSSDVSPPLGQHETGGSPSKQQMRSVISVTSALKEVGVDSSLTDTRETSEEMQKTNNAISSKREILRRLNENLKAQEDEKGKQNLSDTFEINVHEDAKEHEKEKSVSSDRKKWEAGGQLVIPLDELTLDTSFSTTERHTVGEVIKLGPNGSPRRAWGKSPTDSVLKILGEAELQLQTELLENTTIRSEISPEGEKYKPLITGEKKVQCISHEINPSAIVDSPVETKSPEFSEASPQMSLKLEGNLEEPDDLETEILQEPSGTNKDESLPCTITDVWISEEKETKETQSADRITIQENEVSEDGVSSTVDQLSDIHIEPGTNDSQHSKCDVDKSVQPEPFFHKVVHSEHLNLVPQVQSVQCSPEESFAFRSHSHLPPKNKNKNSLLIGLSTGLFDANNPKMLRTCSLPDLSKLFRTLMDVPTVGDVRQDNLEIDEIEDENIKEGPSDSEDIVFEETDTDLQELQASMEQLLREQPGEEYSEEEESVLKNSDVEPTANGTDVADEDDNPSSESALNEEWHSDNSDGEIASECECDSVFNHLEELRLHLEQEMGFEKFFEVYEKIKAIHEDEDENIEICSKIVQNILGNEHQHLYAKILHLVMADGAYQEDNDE
To be noted: at 0.1 µM.

Assay [3] deals with T2, Serine/threonine-protein kinase Nek1 (Homo sapiens). Conditions: at 1 µM.
Assay [4] concerns the target T3, Serine/threonine-protein kinase Nek2 (Homo sapiens) (UniProt P51955).
T3 sequence (whole entry): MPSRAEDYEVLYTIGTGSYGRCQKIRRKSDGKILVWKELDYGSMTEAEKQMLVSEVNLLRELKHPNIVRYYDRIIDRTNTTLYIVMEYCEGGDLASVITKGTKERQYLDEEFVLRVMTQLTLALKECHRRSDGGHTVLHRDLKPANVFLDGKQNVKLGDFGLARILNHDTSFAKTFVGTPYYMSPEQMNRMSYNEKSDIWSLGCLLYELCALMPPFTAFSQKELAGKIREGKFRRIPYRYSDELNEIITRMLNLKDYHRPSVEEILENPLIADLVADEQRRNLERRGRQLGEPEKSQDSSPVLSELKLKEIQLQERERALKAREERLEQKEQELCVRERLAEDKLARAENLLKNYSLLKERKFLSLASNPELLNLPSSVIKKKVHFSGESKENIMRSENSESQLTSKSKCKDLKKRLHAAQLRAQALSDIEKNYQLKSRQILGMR
To be noted: at 0.1 µM.

Assay [5] concerns the target T3, Serine/threonine-protein kinase Nek2 (Homo sapiens). Conditions: at 1 µM.
Assay [6] addresses Serine/threonine-protein kinase Nek6 (Homo sapiens) (UniProt Q9HC98). Conditions: at 0.1 µM.
Assay [7] shares this target. To be noted: at 1 µM.
Assay [8] deals with Serine/threonine-protein kinase Nek7 (Homo sapiens) (UniProt Q8TDX7). Conditions: at 0.1 µM.
The target is the same in assay [9]. Conditions: at 1 µM.
The target of assay [10] is T4, Serine/threonine-protein kinase Nek9 (Homo sapiens) (UniProt Q8TD19).
T4 sequence (whole entry): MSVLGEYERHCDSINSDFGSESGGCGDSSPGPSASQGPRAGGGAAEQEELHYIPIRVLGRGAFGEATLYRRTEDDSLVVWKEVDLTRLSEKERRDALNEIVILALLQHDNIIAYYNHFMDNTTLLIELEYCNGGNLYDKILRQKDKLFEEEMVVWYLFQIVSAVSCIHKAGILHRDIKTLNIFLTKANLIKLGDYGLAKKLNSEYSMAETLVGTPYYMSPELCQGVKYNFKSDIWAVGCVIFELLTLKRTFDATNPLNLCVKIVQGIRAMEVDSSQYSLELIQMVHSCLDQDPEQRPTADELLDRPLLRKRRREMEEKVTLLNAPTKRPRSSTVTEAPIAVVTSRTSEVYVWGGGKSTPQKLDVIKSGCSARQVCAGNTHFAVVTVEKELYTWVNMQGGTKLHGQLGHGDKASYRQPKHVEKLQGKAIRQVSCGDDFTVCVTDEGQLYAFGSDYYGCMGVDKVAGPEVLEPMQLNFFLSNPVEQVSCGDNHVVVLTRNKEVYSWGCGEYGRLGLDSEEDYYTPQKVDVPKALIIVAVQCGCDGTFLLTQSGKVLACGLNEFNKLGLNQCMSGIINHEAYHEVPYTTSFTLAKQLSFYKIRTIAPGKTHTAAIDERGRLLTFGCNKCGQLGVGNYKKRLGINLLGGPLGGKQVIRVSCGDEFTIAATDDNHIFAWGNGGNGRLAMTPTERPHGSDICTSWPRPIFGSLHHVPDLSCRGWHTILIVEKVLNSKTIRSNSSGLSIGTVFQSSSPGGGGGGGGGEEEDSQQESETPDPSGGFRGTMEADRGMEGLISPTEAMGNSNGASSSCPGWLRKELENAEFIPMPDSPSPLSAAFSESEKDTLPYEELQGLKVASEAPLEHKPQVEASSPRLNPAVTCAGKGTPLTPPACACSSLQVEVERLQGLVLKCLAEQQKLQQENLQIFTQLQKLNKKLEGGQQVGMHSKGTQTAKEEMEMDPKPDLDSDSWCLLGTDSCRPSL
To be noted: at 0.1 µM.

Assay [11] addresses T4, Serine/threonine-protein kinase Nek9 (Homo sapiens). To be noted: at 1 µM.
The target of assay [12] is Serine/threonine-protein kinase PLK1 (Homo sapiens) (UniProt P53350). To be noted: at 0.1 µM.
The target is the same in assay [13]. To be noted: at 1 µM.
Assay [14] has as its target T5, Dual specificity protein kinase TTK (Homo sapiens) (UniProt P33981).
T5 sequence (whole entry): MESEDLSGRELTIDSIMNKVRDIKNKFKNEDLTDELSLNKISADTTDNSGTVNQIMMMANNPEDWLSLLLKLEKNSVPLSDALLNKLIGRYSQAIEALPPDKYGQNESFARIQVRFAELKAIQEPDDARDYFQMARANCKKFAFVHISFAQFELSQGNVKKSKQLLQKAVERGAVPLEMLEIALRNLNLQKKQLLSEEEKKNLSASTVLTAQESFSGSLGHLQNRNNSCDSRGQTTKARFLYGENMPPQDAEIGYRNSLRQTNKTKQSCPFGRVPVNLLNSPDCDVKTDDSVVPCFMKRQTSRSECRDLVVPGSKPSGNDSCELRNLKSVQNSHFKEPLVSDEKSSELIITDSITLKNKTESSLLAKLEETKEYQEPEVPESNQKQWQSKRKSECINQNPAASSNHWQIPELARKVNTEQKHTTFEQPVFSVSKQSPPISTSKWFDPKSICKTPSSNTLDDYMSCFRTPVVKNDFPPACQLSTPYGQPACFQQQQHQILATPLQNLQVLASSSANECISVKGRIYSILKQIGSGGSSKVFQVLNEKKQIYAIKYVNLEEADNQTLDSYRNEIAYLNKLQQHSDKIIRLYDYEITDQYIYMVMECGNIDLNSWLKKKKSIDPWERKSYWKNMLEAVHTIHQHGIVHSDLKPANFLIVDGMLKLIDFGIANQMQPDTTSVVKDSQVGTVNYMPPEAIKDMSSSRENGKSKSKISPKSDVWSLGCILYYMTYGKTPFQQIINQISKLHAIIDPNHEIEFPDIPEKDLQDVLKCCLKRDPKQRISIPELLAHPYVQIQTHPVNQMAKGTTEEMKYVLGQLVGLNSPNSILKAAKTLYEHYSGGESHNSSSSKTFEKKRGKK
To be noted: at 0.1 µM.

Assay [15] relates to T6, Receptor-type tyrosine-protein kinase FLT3 (Homo sapiens), P36888 [D835Y].
T6 sequence (whole entry): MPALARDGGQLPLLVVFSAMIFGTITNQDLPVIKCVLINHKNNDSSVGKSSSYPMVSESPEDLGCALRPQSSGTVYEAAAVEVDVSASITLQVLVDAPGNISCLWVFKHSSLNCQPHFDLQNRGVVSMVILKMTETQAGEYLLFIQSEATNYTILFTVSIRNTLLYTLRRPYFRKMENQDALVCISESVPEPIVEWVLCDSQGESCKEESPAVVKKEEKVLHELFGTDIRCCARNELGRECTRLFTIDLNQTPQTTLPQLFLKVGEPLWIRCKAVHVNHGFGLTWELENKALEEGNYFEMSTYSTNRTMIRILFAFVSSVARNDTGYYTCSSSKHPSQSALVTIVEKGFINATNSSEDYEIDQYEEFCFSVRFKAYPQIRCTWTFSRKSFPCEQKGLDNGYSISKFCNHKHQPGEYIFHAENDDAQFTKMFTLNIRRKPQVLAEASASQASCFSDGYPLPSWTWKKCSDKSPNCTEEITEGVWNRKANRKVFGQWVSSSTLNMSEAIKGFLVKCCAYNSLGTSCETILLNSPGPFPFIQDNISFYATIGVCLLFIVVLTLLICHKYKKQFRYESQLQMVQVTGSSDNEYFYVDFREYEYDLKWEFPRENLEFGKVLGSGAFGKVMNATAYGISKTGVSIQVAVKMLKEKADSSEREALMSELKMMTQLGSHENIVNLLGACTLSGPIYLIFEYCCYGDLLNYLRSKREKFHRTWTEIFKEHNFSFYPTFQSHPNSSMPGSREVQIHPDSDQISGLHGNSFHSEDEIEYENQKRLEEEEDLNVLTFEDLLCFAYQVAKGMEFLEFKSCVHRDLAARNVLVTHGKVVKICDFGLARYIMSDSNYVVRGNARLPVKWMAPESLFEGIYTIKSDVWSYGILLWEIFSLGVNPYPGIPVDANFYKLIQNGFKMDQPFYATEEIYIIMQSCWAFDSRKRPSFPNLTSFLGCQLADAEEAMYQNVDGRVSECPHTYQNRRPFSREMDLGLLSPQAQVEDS
To be noted: at 1 µM.

Assay [16] addresses Vascular endothelial growth factor receptor 3 (Homo sapiens) (UniProt P35916). To be noted: at 0.1 µM.
Assay [17] has the same target. Conditions: at 1 µM.
Assay [18] has as its target Macrophage colony-stimulating factor 1 receptor (Homo sapiens) (UniProt P07333). To be noted: at 0.1 µM.
The target is the same in assay [19]. To be noted: at 1 µM.
For assay [20], the target named is Tyrosine-protein kinase Fyn (Homo sapiens) (UniProt P06241). To be noted: at 0.1 µM.
Sequence of Tyrosine-protein kinase Fyn (Homo sapiens) (P06241 2-537 limits assumed): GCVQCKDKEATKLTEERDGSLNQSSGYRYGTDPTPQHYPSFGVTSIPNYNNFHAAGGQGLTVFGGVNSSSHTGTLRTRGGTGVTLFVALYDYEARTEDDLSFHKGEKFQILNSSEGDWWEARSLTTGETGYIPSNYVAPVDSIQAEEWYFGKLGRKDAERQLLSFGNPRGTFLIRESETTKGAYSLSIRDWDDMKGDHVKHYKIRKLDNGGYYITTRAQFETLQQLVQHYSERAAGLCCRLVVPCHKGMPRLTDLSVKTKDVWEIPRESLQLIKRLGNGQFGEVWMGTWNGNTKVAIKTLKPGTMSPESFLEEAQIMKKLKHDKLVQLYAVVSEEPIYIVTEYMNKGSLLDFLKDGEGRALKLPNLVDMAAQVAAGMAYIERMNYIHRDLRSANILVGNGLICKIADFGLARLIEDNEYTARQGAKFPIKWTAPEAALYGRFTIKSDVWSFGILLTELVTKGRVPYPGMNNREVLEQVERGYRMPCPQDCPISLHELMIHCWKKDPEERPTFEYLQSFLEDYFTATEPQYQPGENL

Sequence of Serine/threonine-protein kinase Nek7 (Homo sapiens) (Q8TDX7 whole entry, looked up): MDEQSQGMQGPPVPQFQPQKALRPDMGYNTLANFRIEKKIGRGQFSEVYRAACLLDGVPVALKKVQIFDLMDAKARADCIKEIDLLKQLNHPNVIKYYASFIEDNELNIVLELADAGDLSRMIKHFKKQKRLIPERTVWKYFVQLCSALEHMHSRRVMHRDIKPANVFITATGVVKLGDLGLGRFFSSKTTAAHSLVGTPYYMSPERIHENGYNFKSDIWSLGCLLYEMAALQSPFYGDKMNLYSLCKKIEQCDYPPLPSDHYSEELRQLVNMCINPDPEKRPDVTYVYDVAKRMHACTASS
Sequence of Serine/threonine-protein kinase PLK1 (Homo sapiens) (P53350 whole entry): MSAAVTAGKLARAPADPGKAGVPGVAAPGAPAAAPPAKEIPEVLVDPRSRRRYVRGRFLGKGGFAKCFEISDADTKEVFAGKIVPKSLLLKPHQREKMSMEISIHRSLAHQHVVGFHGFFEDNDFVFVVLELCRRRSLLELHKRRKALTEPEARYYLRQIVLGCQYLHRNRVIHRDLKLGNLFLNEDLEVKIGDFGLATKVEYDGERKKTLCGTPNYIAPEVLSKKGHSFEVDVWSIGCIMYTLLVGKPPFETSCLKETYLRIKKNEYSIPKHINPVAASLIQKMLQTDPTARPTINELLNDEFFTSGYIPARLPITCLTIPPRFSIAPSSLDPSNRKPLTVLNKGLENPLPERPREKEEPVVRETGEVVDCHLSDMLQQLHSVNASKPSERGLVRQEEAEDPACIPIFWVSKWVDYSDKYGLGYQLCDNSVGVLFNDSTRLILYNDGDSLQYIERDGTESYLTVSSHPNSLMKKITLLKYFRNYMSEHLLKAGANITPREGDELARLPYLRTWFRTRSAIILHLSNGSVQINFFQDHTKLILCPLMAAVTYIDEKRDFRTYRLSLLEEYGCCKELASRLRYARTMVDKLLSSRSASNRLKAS
Sequence of Serine/threonine-protein kinase Nek6 (Homo sapiens) (Q9HC98 whole entry): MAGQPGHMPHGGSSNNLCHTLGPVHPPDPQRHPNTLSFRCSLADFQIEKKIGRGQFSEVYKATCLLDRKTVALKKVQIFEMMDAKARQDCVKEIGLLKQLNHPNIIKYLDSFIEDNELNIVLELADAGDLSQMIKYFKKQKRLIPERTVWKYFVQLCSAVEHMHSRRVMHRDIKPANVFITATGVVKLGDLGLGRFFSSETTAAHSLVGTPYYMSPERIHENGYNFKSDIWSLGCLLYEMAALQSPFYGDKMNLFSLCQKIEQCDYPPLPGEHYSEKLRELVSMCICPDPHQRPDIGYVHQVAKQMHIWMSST
Sequence of Macrophage colony-stimulating factor 1 receptor (Homo sapiens) (P07333 whole entry): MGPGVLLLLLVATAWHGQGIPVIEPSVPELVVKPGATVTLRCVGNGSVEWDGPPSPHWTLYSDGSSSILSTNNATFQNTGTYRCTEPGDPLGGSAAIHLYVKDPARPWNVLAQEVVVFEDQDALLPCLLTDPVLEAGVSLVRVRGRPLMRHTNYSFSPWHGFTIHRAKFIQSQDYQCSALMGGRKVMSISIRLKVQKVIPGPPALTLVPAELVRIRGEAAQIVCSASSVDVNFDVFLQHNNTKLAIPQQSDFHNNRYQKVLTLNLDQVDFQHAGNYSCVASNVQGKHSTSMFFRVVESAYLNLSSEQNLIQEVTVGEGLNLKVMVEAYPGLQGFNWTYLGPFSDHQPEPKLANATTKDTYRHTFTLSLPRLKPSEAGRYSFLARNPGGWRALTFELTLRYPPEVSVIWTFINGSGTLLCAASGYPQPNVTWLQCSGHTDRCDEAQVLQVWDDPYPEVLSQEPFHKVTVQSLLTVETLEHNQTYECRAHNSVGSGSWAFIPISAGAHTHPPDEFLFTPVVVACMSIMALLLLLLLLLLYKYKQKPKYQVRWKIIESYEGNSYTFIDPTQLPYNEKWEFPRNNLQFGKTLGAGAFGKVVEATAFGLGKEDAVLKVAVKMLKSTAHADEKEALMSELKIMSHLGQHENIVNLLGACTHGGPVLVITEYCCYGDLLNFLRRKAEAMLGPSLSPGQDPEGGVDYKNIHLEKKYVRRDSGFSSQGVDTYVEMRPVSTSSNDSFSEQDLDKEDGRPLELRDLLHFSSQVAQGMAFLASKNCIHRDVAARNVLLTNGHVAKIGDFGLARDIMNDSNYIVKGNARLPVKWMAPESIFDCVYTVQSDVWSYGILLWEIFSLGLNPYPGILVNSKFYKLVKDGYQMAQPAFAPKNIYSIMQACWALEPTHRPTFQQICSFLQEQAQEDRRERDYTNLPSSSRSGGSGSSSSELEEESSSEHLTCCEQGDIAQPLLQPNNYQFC
Sequence of Vascular endothelial growth factor receptor 3 (Homo sapiens) (P35916 whole entry): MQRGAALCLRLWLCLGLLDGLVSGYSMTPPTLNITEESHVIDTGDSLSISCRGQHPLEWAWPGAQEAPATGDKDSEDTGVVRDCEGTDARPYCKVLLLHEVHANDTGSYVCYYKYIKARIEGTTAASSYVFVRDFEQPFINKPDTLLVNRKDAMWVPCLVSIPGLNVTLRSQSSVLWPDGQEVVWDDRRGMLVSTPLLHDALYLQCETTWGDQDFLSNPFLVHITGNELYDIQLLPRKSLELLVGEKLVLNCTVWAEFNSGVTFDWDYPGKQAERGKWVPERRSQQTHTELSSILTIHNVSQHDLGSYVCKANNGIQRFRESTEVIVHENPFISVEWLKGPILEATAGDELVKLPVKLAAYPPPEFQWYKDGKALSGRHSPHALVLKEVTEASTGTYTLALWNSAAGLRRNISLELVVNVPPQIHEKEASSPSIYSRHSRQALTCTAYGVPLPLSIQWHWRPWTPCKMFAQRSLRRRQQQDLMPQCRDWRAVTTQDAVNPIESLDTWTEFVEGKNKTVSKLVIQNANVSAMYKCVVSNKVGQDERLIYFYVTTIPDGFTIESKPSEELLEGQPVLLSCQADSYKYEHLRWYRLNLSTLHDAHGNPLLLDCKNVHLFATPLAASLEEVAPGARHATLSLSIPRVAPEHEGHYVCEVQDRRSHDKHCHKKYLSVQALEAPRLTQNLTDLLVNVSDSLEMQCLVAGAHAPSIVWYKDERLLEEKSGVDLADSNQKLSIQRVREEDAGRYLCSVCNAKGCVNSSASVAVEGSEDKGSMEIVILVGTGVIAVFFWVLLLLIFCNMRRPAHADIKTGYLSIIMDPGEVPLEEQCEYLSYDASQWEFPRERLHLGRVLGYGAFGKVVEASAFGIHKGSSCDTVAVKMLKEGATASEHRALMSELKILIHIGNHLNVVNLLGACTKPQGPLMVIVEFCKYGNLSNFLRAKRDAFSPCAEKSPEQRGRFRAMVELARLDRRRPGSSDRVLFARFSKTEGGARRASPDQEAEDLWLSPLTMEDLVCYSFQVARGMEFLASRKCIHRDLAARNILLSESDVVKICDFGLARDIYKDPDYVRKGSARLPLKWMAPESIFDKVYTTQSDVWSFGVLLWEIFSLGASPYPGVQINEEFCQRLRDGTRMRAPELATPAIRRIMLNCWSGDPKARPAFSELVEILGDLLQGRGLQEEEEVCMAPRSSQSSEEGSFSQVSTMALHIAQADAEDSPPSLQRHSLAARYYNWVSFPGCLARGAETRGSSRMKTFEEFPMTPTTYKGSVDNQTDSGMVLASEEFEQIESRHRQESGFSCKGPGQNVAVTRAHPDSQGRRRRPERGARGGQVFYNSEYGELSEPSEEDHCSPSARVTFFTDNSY

As to `COc1cccc(Nc2nccc(-c3cnn4ncccc34)n2)c1`, the inhibition in assay [1] came to 18.1%; in assay [2] it was 3.3%; in assay [3], 18.3%; in [4], 4.5%; in assay [5], 5.64%; in [6], 3.79%. The inhibition in [7] was 1.04%; in [8], -0.48%; in assay [9], 4.19%; in assay [10] it was 10.7%; in [11], 26.1%; in assay [12], 3.48%. Also, the inhibition is 21.3% in assay [13]; 4.85% in [14]; 52.3% in assay [15]; -0.16% in [16]; 30.2% in [17]; 50.4% in [18]. The inhibition in [19] is 90.9%; in [20], 1.46%.
